Measurements as given in PubChem BioAssay (EPA / NIEHS).
Inconclusive results are not listed. Calls of active or inactive are those of the source. The calls were made as follows: active = hit-call score of the fitted dose curve at least 0.9, where 1 is the maximum; inconclusive = response in the unintended direction; inactive = score below 0.9.

assay: ATG_M_19_TRANS: Attagene TRANS-FACTORIAL HepG2 Assay for M19 Transcription Factor (Internal Marker) (AID 2282974); conditions: HepG2 Attagene TRANS-FACTORIAL M19 internal marker reporter
Experimental: ATG_TRANS is a cell-based, multiplexed-readout assay that uses HepG2, a human liver cell line, with measurements taken at 24 hours after chemical dosing in a 24-well plate.ATG_M_19_TRANS is one of 30 assay component(s) measured or calculated from the ATG_TRANS assay. It is designed to make measurements of mRNA induction, a form of inducible reporter, as detected with fluorescence intensity signals by Reverse transcription polymerase chain reaction (RT-PCR) and Capillary electrophoresis technology.Data from the assay component ATG_M_19_TRANS was analyzed into 1 assay endpoint. This assay endpoint, ATG_M_19_TRANS, was analyzed in the positive analysis fitting direction relative to DMSO as the negative control and baseline of activity. Using a type of inducible reporter, measures of mRNA for gain-of-signal activity can be used to understand the background control at the transcription factor-level as they relate to the gene . Furthermore, this assay endpoint can be referred to as a secondary readout, because this assay has produced multiple assay endpoints where this one serves a background control function. To generalize the intended target to other relatable targets, this assay endpoint is annotated to the background measurement intended target family, where the subfamily is internal marker.
Human liver HepG2 cells are transiently transfected with multiple reporter transcription units (MRTUs) in 6-well plates using FuGene 6 reagent (Roche; 3 ml FuGene/1 mg DNA). The MRTU constructs are regulated by a cis-regulating element (promoter). […] A major difference between the CIS and TRANS system is that in CIS activities of endogenous TFs are measured, whereas the TRANS assay evaluates changes in activities of exogenous, chimeric NR-Gal4 proteins. […] At the end of 24 hour incubation, total RNA was isolated using TriZol reagent (Invitrogen). The isolated RNA is then reverse-transcribed using oligo(dT) primer and Mo-MLV reverse transcriptase (Invitrogen) with DNAse I (Ambion) treatment for 30 min. The one-tenth of the produced cDNA was amplified by PCR using Taq DNA polymerase (Invitrogen) and two reporter sequence-specific primers. The PCR products were fluorescently labeled by primer extension with 6-arboxyfluorescein (6-FAM) 5'-labeled reporter sequence-specific primer (2 min at 95 C, 20 s at 68 C and 10 min at 72 C) and these products were digested with 5U of HpaI (New England Biolabs) for 2h at 37 C. The fragments were purified using Qiaquick PCR columns (Qiagen), analyzed on an ABI 3130xL genetic analyzer (Applied Biosystems) with peak positions identified by using a set of X-rhodamine (ROX)-labeled MapMarker1000 molecular weight standards (BioVentures). The raw capillary electrophoresis data was processed using Attagraph software (Attagene).

outcome, inactive:
O=[N+]([O-])c1ccc2nc[nH]c2c1, CC(C)(C)NC(=O)[C@@H]1CN(Cc2cccnc2)CCN1C[C@@H](O)C[C@@H](Cc1ccccc1)C(=O)N[C@H]1c2ccccc2C[C@H]1O, O=C(OCc1ccccc1)c1ccccc1, NCc1ccccc1, c1ccc(CNc2ncnc3nc[nH]c23)cc1, CCCN[C@H]1CCc2nc(N)sc2C1, CCOc1ccc2c(c1)C(C)CC(C)(C)N2 (stereo not given), CC/C=C\CCO, CCCCC(CC)COC(=O)CS (stereo not given), CC(C)n1c(/C=C/[C@@H](O)C[C@@H](O)CC(=O)O)c(-c2ccc(F)cc2)c2ccccc21, N#CCN(CC#N)CCN(CC#N)CC#N, CC(C)CC(=O)CC(C)CC(C)C (stereo not given), CC1=NN(c2cc(Cl)c(S(=O)(=O)O)cc2Cl)C(=O)C1N=Nc1ccc(S(=O)(=O)O)cc1 (stereo not given), CCCCOC(=O)COc1ccc(Cl)cc1Cl, Nc1nnc(-c2ccc([N+](=O)[O-])o2)o1, Cc1cc2nc3c(=O)[nH]c(=O)nc-3n(C[C@H](O)[C@H](O)[C@H](O)CO)c2cc1C, CC(=O)CCc1ccccc1, C=CCOCC(CC)(CO)COCC=C, CN(C)CCC(c1ccc(Cl)cc1)c1ccccn1 (stereo not given), CC1=CCCC(C)(C)C12CCC(C)O2 (stereo not given), O=C(CC(C(=O)OC1CCCCC1)S(=O)(=O)O)OC1CCCCC1 (stereo not given), CCCCCC1CCCC(=O)O1 (stereo not given), O=C(O)c1cc(Cl)cc(Cl)c1O, Brc1ccc(Oc2ccc(Br)cc2)cc1, Clc1ccccn1, COCCCN, CCCCCCC1CCC(=O)O1 (stereo not given), COC(=O)CCSCCC(=O)OC, CC(C)=CCOC(=O)c1ccccc1, CCCCCCCCCCCCCC, CC[N+](CC)(CC(=O)Nc1c(C)cccc1C)Cc1ccccc1, C=CN1CCCCCC1=O, O=C(Oc1ccccc1)c1ccccc1, Cc1ccccc1S(=O)(=O)O, CC1=C(CC(=O)O)c2cc(F)ccc2/C1=C\c1ccc(S(C)=O)cc1 (stereo not given), C[Si](C)(C)O[Si](C)(C)O[Si](C)(C)C, CCCCCCOC(=O)CCCCCCCC(=O)OCCCCCC, NC(=O)c1ccc([N+](=O)[O-])cc1Cl, Cc1ccnc(N)c1, O=C(C(=O)c1ccccc1)c1ccccc1
